The source of these data is the supplement of paper PMC6992640.

This experiment relates to WHIM30 (cells of a triple-negative basal-like breast cancer xenograft). The experiment in a line: cell viability of combination (% of vehicle); higher = less cytotoxic. The note with it: 1 µM; 72 h; partner dose: 10 nM. Here is the method: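 PDX cells were treated for 72 h with each drug at 1 µM plus carfilzomib (10 nM; 100 nM for WHIM2). Luciferase viability is expressed as percent of vehicle.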
As to `CO[C@H]1C[C@@H]2CC[C@@H](C)[C@@](O)(O2)C(=O)C(=O)N2CCCC[C@H]2C(=O)O[C@H]([C@H](C)C[C@@H]2CC[C@@H](O)[C@H](OC)C2)CC(=O)[C@H](C)/C=C(\C)[C@@H](O)[C@@H](OC)C(=O)[C@H](C)C[C@H](C)/C=C/C=C/C=C/1C` [Rapamycin (Sirolimus)] + CC(C)C[C@H](NC(=O)[C@H](CCc1ccccc1)NC(=O)CN1CCOCC1)C(=O)N[C@@H](Cc1ccccc1)C(=O)N[C@@H](CC(C)C)C(=O)[C@@]1(C)CO1 [Carfilzomib], the “cell viability of combination” value is 25.8.
Then `COC(=O)c1ccc2c(c1)NC(=O)C2=C(Nc1ccc(N(C)C(=O)CN2CCN(C)CC2)cc1)c1ccccc1` [Nintedanib (BIBF 1120)] + CC(C)C[C@H](NC(=O)[C@H](CCc1ccccc1)NC(=O)CN1CCOCC1)C(=O)N[C@@H](Cc1ccccc1)C(=O)N[C@@H](CC(C)C)C(=O)[C@@]1(C)CO1 [Carfilzomib], with 24.9; and `C=C(c1ccc(C(=O)O)cc1)c1cc2c(cc1C)C(C)(C)CCC2(C)C` [Bexarotene] + CC(C)C[C@H](NC(=O)[C@H](CCc1ccccc1)NC(=O)CN1CCOCC1)C(=O)N[C@@H](Cc1ccccc1)C(=O)N[C@@H](CC(C)C)C(=O)[C@@]1(C)CO1 [Carfilzomib], with 25.7.
Then `CN(C)c1ccc(C(=C2C=CC(=[N+](C)C)C=C2)c2ccc(N(C)C)cc2)cc1.[Cl-]` [Crystal Violet] + CC(C)C[C@H](NC(=O)[C@H](CCc1ccccc1)NC(=O)CN1CCOCC1)C(=O)N[C@@H](Cc1ccccc1)C(=O)N[C@@H](CC(C)C)C(=O)[C@@]1(C)CO1 [Carfilzomib], with 6; and `Clc1ccc(CSC(Cn2ccnc2)c2ccc(Cl)cc2Cl)cc1.O=[N+]([O-])O` (stereo not given) [Sulconazole Nitrate] + CC(C)C[C@H](NC(=O)[C@H](CCc1ccccc1)NC(=O)CN1CCOCC1)C(=O)N[C@@H](Cc1ccccc1)C(=O)N[C@@H](CC(C)C)C(=O)[C@@]1(C)CO1 [Carfilzomib], with 14.2; and `CN1CCCC1CCOC(C)(c1ccccc1)c1ccc(Cl)cc1.O=C(O)C=CC(=O)O` (stereo not given) [Clemastine Fumarate] + CC(C)C[C@H](NC(=O)[C@H](CCc1ccccc1)NC(=O)CN1CCOCC1)C(=O)N[C@@H](Cc1ccccc1)C(=O)N[C@@H](CC(C)C)C(=O)[C@@]1(C)CO1 [Carfilzomib], with 15.5.
Then `CN1CCC(COc2cnc(-c3cccc(Cn4nc(-c5cccc(C#N)c5)ccc4=O)c3)nc2)CC1` + CC(C)C[C@H](NC(=O)[C@H](CCc1ccccc1)NC(=O)CN1CCOCC1)C(=O)N[C@@H](Cc1ccccc1)C(=O)N[C@@H](CC(C)C)C(=O)[C@@]1(C)CO1 [Carfilzomib], with 26.9.
With `Cl.OC(CNCC(O)C1CCc2cc(F)ccc2O1)C1CCc2cc(F)ccc2O1` (stereo not given) [Nebivolol] + CC(C)C[C@H](NC(=O)[C@H](CCc1ccccc1)NC(=O)CN1CCOCC1)C(=O)N[C@@H](Cc1ccccc1)C(=O)N[C@@H](CC(C)C)C(=O)[C@@]1(C)CO1 [Carfilzomib], the “cell viability of combination” value came to 21.2.
The value for `Clc1ccc(COC(Cn2ccnc2)c2ccc(Cl)cc2Cl)cc1.O=[N+]([O-])O` (stereo not given) [Econazole nitrate] + CC(C)C[C@H](NC(=O)[C@H](CCc1ccccc1)NC(=O)CN1CCOCC1)C(=O)N[C@@H](Cc1ccccc1)C(=O)N[C@@H](CC(C)C)C(=O)[C@@]1(C)CO1 [Carfilzomib] was 17.7; that for `CSc1ccc2c(c1)N(CCC1CCCCN1C)c1ccccc1S2.Cl` (stereo not given) [Thioridazine HCl] + CC(C)C[C@H](NC(=O)[C@H](CCc1ccccc1)NC(=O)CN1CCOCC1)C(=O)N[C@@H](Cc1ccccc1)C(=O)N[C@@H](CC(C)C)C(=O)[C@@]1(C)CO1 [Carfilzomib] was 17.7.
For `CS(=O)(=O)O.Cc1c(O)cccc1C(=O)NC(CSc1ccccc1)C(O)CN1CC2CCCCC2CC1C(=O)NC(C)(C)C` (stereo not given) [Nelfinavir Mesylate] + CC(C)C[C@H](NC(=O)[C@H](CCc1ccccc1)NC(=O)CN1CCOCC1)C(=O)N[C@@H](Cc1ccccc1)C(=O)N[C@@H](CC(C)C)C(=O)[C@@]1(C)CO1 [Carfilzomib], the “cell viability of combination” value turned out to be 26.7.
Then `Cl.Cl.O=C1c2c(O)ccc(O)c2C(=O)c2c(NCCNCCO)ccc(NCCNCCO)c21` [Mitoxantrone HCl] + CC(C)C[C@H](NC(=O)[C@H](CCc1ccccc1)NC(=O)CN1CCOCC1)C(=O)N[C@@H](Cc1ccccc1)C(=O)N[C@@H](CC(C)C)C(=O)[C@@]1(C)CO1 [Carfilzomib], with 5.21; and `COc1ccc2cc1Oc1ccc(cc1)CC1c3c(cc4c(c3Oc3cc5c(cc3OC)CCN(C)C5C2)OCO4)CCN1C` (stereo not given) [Cepharanthine] + CC(C)C[C@H](NC(=O)[C@H](CCc1ccccc1)NC(=O)CN1CCOCC1)C(=O)N[C@@H](Cc1ccccc1)C(=O)N[C@@H](CC(C)C)C(=O)[C@@]1(C)CO1 [Carfilzomib], with 9.41.
Then `Cc1cccc(CN2CCN(C(c3ccccc3)c3ccc(Cl)cc3)CC2)c1.Cl.Cl` (stereo not given) [Meclizine 2HCl] + CC(C)C[C@H](NC(=O)[C@H](CCc1ccccc1)NC(=O)CN1CCOCC1)C(=O)N[C@@H](Cc1ccccc1)C(=O)N[C@@H](CC(C)C)C(=O)[C@@]1(C)CO1 [Carfilzomib], with 11.7; and `Nc1c(CC(=O)[O-])cccc1C(=O)c1ccccc1.O.[Na+]` [Amfenac Sodium Monohydrate] + CC(C)C[C@H](NC(=O)[C@H](CCc1ccccc1)NC(=O)CN1CCOCC1)C(=O)N[C@@H](Cc1ccccc1)C(=O)N[C@@H](CC(C)C)C(=O)[C@@]1(C)CO1 [Carfilzomib], with 23.7.
Take `CC(Oc1cc(-c2cnn(C3CCNCC3)c2)cnc1N)c1c(Cl)ccc(F)c1Cl` [(R)-Crizotinib] + CC(C)C[C@H](NC(=O)[C@H](CCc1ccccc1)NC(=O)CN1CCOCC1)C(=O)N[C@@H](Cc1ccccc1)C(=O)N[C@@H](CC(C)C)C(=O)[C@@]1(C)CO1 [Carfilzomib]: the “cell viability of combination” value turned out to be 27.4.
The value for `Cl.O.O=C1Cc2cc(CCN3CCN(c4nsc5ccccc45)CC3)c(Cl)cc2N1` [Ziprasidone hydrochloride monohydrate] + CC(C)C[C@H](NC(=O)[C@H](CCc1ccccc1)NC(=O)CN1CCOCC1)C(=O)N[C@@H](Cc1ccccc1)C(=O)N[C@@H](CC(C)C)C(=O)[C@@]1(C)CO1 [Carfilzomib] was 22.5; that for `COCCn1c2c([n+](Cc3cnccn3)c1C)C(=O)c1ccccc1C2=O.[Br-]` + CC(C)C[C@H](NC(=O)[C@H](CCc1ccccc1)NC(=O)CN1CCOCC1)C(=O)N[C@@H](Cc1ccccc1)C(=O)N[C@@H](CC(C)C)C(=O)[C@@]1(C)CO1 [Carfilzomib] was 6.3; that for `Br.Cc1ccc(Sc2ccccc2N2CCNCC2)c(C)c1` + CC(C)C[C@H](NC(=O)[C@H](CCc1ccccc1)NC(=O)CN1CCOCC1)C(=O)N[C@@H](Cc1ccccc1)C(=O)N[C@@H](CC(C)C)C(=O)[C@@]1(C)CO1 [Carfilzomib] was 15.7.
Then `COc1cc2nccc(Oc3ccc(NC(=O)NC4CC4)c(Cl)c3)c2cc1C(N)=O` [Lenvatinib (E7080)] + CC(C)C[C@H](NC(=O)[C@H](CCc1ccccc1)NC(=O)CN1CCOCC1)C(=O)N[C@@H](Cc1ccccc1)C(=O)N[C@@H](CC(C)C)C(=O)[C@@]1(C)CO1 [Carfilzomib], with 21.9.
